# From PubChem BioAssay AID1240 (Sanford-Burnham Center for Chemical Genomics, 2008)
# The whole screen tested about 50,000 compounds, of which about 800 (1.6%) showed an effect of 50% or more. What follows is part of a selection rich in strong results, with near analogues and random picks from the rest.
# Target: Bcl-2-like protein 10 (Homo sapiens) (UniProt Q9HD36)
# Assay: Phenotype converters, Bcl-B/TR3 peptide binding displacement, primary biochemical FP (AID 1240);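 also: 0% = Bcl-B with tracer peptide and DMSO and 100% = tracer peptide lacking Bcl-B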
# Details: GST-Bcl-B / FITC-TR3 peptide fluorescence polarization; stronger effect = higher value; compound at 3.75 mg/L
# Chain of Bcl-2-like protein 10 (Homo sapiens) (Q9HD36 whole entry, looked up): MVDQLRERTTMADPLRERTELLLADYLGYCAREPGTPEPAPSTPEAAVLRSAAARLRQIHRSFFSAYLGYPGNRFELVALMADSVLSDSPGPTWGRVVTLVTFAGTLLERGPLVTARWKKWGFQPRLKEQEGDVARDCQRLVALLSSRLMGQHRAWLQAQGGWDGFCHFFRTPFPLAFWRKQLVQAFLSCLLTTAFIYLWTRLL
row,Compound,displacement
1,O=C1NC(=S)S/C1=C\c1ccc(Oc2ccc([N+](=O)[O-])cn2)cc1,61.8%
2,O=C(NNC(=O)c1ccc2c(c1)OCO2)NC1CCCCC1,10.1%
3,COc1ccc(CCN2C(=O)C3C4c5ccccc5C(C)(c5ccccc54)C3C2=O)cc1OC (configuration not stated),-1.3%
4,CCOc1ccc(N2C(=O)CC(SC(=NC)Nc3ccc4c(c3)OCO4)C2=O)cc1 (configuration not stated),-6.7%
5,COC(=O)c1ccccc1NC(=O)CSc1nc2ccc(N3C(=O)c4ccccc4C3=O)cc2s1,3.2%
6,COc1ccc2nc(NS(=O)(=O)c3ccc(Cl)cc3)c(Nc3ccc4[nH]c(=O)[nH]c4c3)nc2c1,-2.9%
7,CCCCOc1ccc(N2C(=O)c3cccc4cccc(c34)C2=O)cc1,0.2%
8,CC(C)c1ccc(N2C(=O)NC(=O)/C(=C/c3ccc(O)c(O)c3)C2=O)cc1,-20.3%
9,COc1ccc(Oc2coc3cc(OC(C)=O)ccc3c2=O)cc1,11.2%
10,O=C(Nc1cccc([N+](=O)[O-])c1)c1ccc(-c2ccc(Cl)cc2)o1,9%
11,O=C(Cc1ccc(Cl)cc1)Nc1ccc2c(c1)OCCO2,0.4%
12,COc1ccc(-c2cc(C(F)(F)F)n3nc(C(=O)NCCN4CCOCC4)c(Cl)c3n2)cc1,-10.2%
13,Cc1cccnc1NC(=O)Nc1ccc(F)cc1,0.2%
14,CC(=O)NC1=NC(=O)/C(=C\c2ccc(N(C)C)c(Br)c2)S1,-39.2%
15,CCOC(=O)C1=C(C)N=c2s/c(=C/c3cccc([N+](=O)[O-])c3)c(=O)n2C1c1ccccc1Cl (configuration not stated),10.2%
16,O=C(N/N=C/c1ccc(O)cc1)c1cc(C2CC2)[nH]n1,-10.1%
17,CCOC(=O)C1=C(O)/C(=C/c2ccc([N+](=O)[O-])cc2)SC1=Nc1ccc(C)cc1,-3.1%
18,CC(C)(C)c1cc(C(=O)N/N=C\c2ccc(Cl)cc2)n[nH]1,-5.3%
19,CC(=O)Nc1ccc(S(=O)(=O)NC(=O)C23CC4CC(CC(C4)C2)C3)cc1,0.8%
20,Cc1ccc(C2=NC(=O)/C(=C/c3ccc4c(c3)OCO4)S2)cc1,0.5%
21,COc1ccc(C2=C/C(=C\c3ccc4c(c3)OCO4)C(=O)O2)cc1,117%
22,CN1CCN(Cc2c(O)ccc3cc(-c4nc5ccccc5[nH]4)c(=O)oc23)CC1,125%
23,CCN1C(=O)c2cccc3c(S(=O)(=O)N(C)C)ccc1c23,6.6%

row,Compound,displacement
1,O=C(c1ccc(Cl)cc1)N1CCC(Cc2ccccc2)CC1,16.4%
2,O=c1oc2ccccc2cc1-c1nc(-c2ccc(Cl)c(Cl)c2)cs1,61.2%
3,O=C(N=Nc1c(O)[nH]c2ccc(Br)cc12)c1ccc([N+](=O)[O-])cc1,6.8%
4,COc1ccc(C2Nc3ccccc3NC3=C2C(=O)CC(c2ccccc2)C3)c(OC)c1 (configuration not stated),5.9%
5,O=c1[nH]c(=O)n(-c2ccccc2F)c(O)c1C=Nc1ccc(Cl)cc1,-1.4%
6,Cc1onc(-c2c(F)cccc2Cl)c1C(=O)NCc1ccccn1,-5.5%
7,O=C(O)/C=C\C(=O)Nc1ccccc1SC(F)(F)F,9.3%
8,COc1ccc(/C=C2N=C(/C=C/c3ccccc3)OC/2=O)cc1,88.6%
9,CCOc1ccccc1C(=O)NCCc1nc2ccccc2[nH]1,4.7%
10,Cc1cc(C=C2C(=O)NC(=O)NC2=O)c(C)n1-c1ccc(Cl)cc1,106%
11,Cc1ccc(C(=O)O)cc1N1C(=O)c2ccccc2C1=O,7%
12,O=C1OC(c2ccccc2I)=N/C1=C\c1cccc([N+](=O)[O-])c1,-4%
13,O=C(NC1CCS(=O)(=O)C1)/C(=C\c1ccc(Br)cc1)NC(=O)c1ccccc1 (configuration not stated),1.9%
14,CC1=NN(c2ccc(C(=O)O)cc2)C(=O)/C1=C\c1ccc(O)cc1,-50.5%
15,CCc1cc2c(=O)c(-c3nc4ccccc4[nH]3)coc2c(CN2CCOCC2)c1O,8.5%
16,O=C(NC(=S)Nc1ccc2oc3ccccc3c2c1)c1ccccc1,91.8%
17,O=C(c1nn2c(C(F)(F)F)cc(-c3ccco3)nc2c1Cl)N1CCN(Cc2ccccc2)CC1,1.1%
18,O=C(CSc1nnc(-c2ccncc2)n1-c1ccccc1)c1ccc(F)cc1,-2.7%
19,N#Cc1c(-c2ccc(O)cc2)c(C#N)c2nc3ccccc3n2c1N,12.5%
20,COC(=O)C1=C(C(=O)OC)C2(OC1c1cccc(F)c1)C(=O)c1ccccc1C2=O (configuration not stated),-0.3%
21,O=C1NC(=O)N(c2ccccc2F)C(=O)/C1=C/c1ccc(I)o1,34.5%
22,Cc1ccc(C(=O)O)cc1-n1c(C)ccc1C,83.2%
23,CCOC(=O)C(Cc1cc(C)c(CC(C(=O)OCC)C(=O)OCC)cc1C)C(=O)OCC,-8.7%

row,Compound,displacement
1,CCC1S/C(=N/N=C/c2ccc3c(c2)OCO3)NC1=O (configuration not stated),-13.8%
2,COc1cc(OC)c(OC)cc1CNc1cccc(C)c1,4.3%
3,COc1ccc(N(CC(=O)Nc2cccc(Br)c2)S(=O)(=O)c2ccc(C)cc2)c(OC)c1,-1.5%
4,Cc1ccc(/C=C(\C#N)c2nc3ccccc3s2)cc1,88.3%
5,O=C(C1CCCCC1)N1CCN=C1c1ccccc1,-1%
6,Cc1cc(/C=C2/SC(=O)NC2=O)c(-c2ccccc2)n1-c1ccccc1,-9.6%
7,O=C1N=C(N=Nc2c(O)[nH]c3ccccc23)S/C1=C/c1ccc(Br)cc1,8.9%
8,COc1ccc(C2CC(c3ccc(F)cc3)=NN2c2ccccc2F)cc1OC (configuration not stated),-4.3%
9,COc1ccc(NC(=O)CN(c2ccc(Cl)cc2)S(C)(=O)=O)c(OC)c1,10.7%
10,CCOC(=O)C1=C(c2ccccc2)N=c2s/c(=C\c3ccc(O)c(OC)c3)c(=O)n2C1c1ccc(OC)cc1 (configuration not stated),104%
11,CN1C(=O)NC(=O)/C(=C/c2ccc(-c3ccc(Cl)cc3)o2)C1=O,37%
12,O=C1NC(=Nc2ccc(O)cc2)S/C1=C\c1ccc(Cl)cc1,0.3%
13,Cc1ccc(/C=C2\N=C(c3ccc(Cl)cc3)OC2=O)cc1,0%
14,O=C1S/C(=C\c2ccc(Br)o2)C(=O)N1c1ccc(Cl)c(Cl)c1,-3.9%
15,Cc1sc2nc(SCC(=O)NCCO)n(-c3ccccc3)c(=O)c2c1C,1.9%
16,Cc1occc1C(=O)NC1CCCCCC1,-13.4%
17,Cc1c(NC(=O)/C=C/c2cn(-c3ccccc3)nc2-c2ccccc2)c(=O)n(-c2ccccc2)n1C,70%
18,Cc1cccc(-c2noc(-c3ccc(C)c([N+](=O)[O-])c3)n2)c1,76.1%
19,COc1cc(C2/C(=C(\O)c3ccc(F)cc3)C(=O)C(=O)N2c2nncs2)ccc1O (configuration not stated),8.3%
20,O=C1NC(=Nc2ccc(F)cc2)S/C1=C/c1ccc(Br)cc1,8%
21,O=C(Cc1ccc(Cl)cc1)NNC(=O)C1CCCO1 (configuration not stated),2.5%
